Reference: PubChem BioAssay AID588342 (National Center for Advancing Translational Sciences (NCATS), 2011)
Among all 360,000 compounds or so, about 25,000 (6.9%) were called active. A call without a number means that no potency is given here. Roughly 9% stayed inconclusive and do not appear here. Calls come from the whole dose curve; as a rule, active = well fitted inhibition curve with a large enough effect; inconclusive = small, poorly fitted or top-dose-only effect; inactive = flat fitted curve, though single readings scatter. The full list was thinned out, with actives kept by preference.
Note: nearly all actives have a fitted effect of over 55% in size.
Potency is the fitted concentration of half-maximal effect.

What follows are compounds tested against Luciferin 4-monooxygenase (Photinus pyralis) (UniProt P08659) (assay: qHTS profiling assay for firefly luciferase inhibitor/activator using purifed enzyme and Km concentrations of substrates (counterscreen for miR-21 project)). Settings: purified FLuc, luminescence inhibition; series mostly up to 57.5 µM.
Chain of Luciferin 4-monooxygenase (Photinus pyralis) (P08659 whole entry, looked up): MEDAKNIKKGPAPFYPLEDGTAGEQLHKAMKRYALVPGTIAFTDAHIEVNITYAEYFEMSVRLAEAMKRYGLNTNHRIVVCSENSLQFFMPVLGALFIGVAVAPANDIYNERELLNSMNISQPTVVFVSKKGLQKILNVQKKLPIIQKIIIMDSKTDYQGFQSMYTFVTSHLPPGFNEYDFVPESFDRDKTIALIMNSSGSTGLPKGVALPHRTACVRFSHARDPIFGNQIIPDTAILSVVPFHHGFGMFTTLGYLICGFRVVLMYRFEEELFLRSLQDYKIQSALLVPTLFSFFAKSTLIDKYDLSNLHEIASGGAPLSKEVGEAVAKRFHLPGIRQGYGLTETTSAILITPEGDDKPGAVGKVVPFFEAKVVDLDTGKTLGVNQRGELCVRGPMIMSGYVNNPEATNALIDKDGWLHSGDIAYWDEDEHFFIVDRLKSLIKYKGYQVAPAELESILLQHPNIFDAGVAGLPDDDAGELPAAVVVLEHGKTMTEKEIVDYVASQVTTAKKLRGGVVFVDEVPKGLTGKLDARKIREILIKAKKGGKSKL
Method in brief: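 Purified P. pyralis luciferase, 10 nM final, with Km-level 10 uM D-luciferin and 10 uM ATP in 50 mM Tris acetate pH 7.5, 10 mM Mg acetate, 0.01% Tween-20, 0.05% BSA; 6-point qHTS titration about 60 µM downward; luminescence read.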
Cc1cc2ncn(CCCCOc3ccccc3)c2cc1C was tested, and the Potency was “inactive”.
With Cc1ccc2cccc(NC(=O)c3ccc(OC(C)C)cc3)c2n1 the Potency was “inactive”.
CCCCn1c(N)c(N(CCOC)C(=O)c2oc3ccc(OC)cc3c2C)c(=O)[nH]c1=O was tested, and the Potency was “inactive”.
For Cc1cc(NS(=O)(=O)c2ccc3oc(=O)c4ncn(C)c4c3c2)ccc1Br, the Potency was “inactive”.
O=C(COC(=O)CNC(=O)c1ccco1)Nc1ccc(F)cc1 was tested, and the Potency was “inactive”.
In the case of O=C(NCC(c1ccco1)S(=O)(=O)c1cccs1)c1ccc(F)cc1 (stereo unspecified), the Potency is reported as “inactive”.
With Cc1ccc(NC(=O)C2CC(=O)N(c3ccc4c(c3)OCCO4)C2)cc1S(=O)(=O)N1CCCCCC1 (stereo unspecified) the Potency was “inactive”.
Cc1cc(Nc2ccc(Cl)cc2)nc(N2CCOCC2)n1 was tested, and the Potency was “inactive”.
In the case of Cc1ccc(C)c(Nc2nnc(-c3ccc(C)c(S(=O)(=O)N4CCCCC4)c3)c3ccccc23)c1, the Potency is reported as “inactive”.
With CCOc1ccc(C(CCc2ccccc2)NC(=O)c2ccc(OC)c(OC)c2)cc1OCC (stereo unspecified) the Potency was “inactive”.
CN1OC(COC(=O)c2ccc(Cl)cc2)CC1c1ccccc1 (stereo unspecified) was tested, and the Potency was 19 µM (active).
CCC(=O)N1CCc2cc(S(=O)(=O)NC(Cc3ccccc3)C(=O)NCc3ccccc3)ccc21 (stereo unspecified) was tested, and the Potency was “inactive”.
For CN(C)c1nc(=Nc2cccc(Cl)c2)ss1, the Potency was 3.38 µM (active).
For COc1cc(CN(CC2CCCO2)C(=O)c2ccccc2F)cc(OC)c1OC (stereo unspecified), the Potency was “inactive”.
In the case of CCOc1cccc(/C=C/c2ccc3ccccc3n2)c1OC(C)=O, the Potency is reported as 7.57 µM (active).
CCCCN(C)S(=O)(=O)c1ccc(C(=O)Nc2sc3c(c2C(N)=O)CC(C)(C)NC3(C)C)cc1 was tested, and the Potency was “inactive”.
CCOC(=O)Cn1c(=O)n(Cc2ccc(OC)cc2)c(=O)c2cccnc21 was tested, and the Potency was “inactive”.
In the case of CC(=N\NC(=O)c1cc(Br)ccc1O)/C(=N/O)C(=O)Nc1ccccc1, the Potency is reported as 15.1 µM (active).
For CN(C)S(=O)(=O)c1cc(C(=O)Nc2ccn(C)n2)c(Cl)cc1Cl, the Potency was “inactive”.
For CC[C@]1(c2ccccc2OC)C(=O)N(C(=O)OC)N1C(=O)OC, the Potency was “inactive”.
For CC(=O)Oc1ccc2c(c1)C(=O)c1ccccc1C2=O, the Potency was 8.49 µM (active).
In the case of CCOC(=O)c1sc(NC(=O)C(CC)Sc2nccn2C)nc1C (stereo unspecified), the Potency is reported as “inactive”.
With CCN(C(=O)COC(=O)CCOc1cccc(C)c1)c1c(N)n(Cc2ccccc2)c(=O)[nH]c1=O the Potency was “inactive”.
In the case of C#C[C@]1(O)CC[C@H]2[C@@H]3CCC4=CC(=O)CC[C@@H]4[C@H]3CC[C@@]21CC, the Potency is reported as “inactive”.
In the case of CCc1noc(C)c1C(=O)Nc1nc2ccc(OC)cc2s1, the Potency is reported as 5.36 µM (active).
O=C(COC(=O)c1cc(S(=O)(=O)N2CCOCC2)ccc1Cl)NCCc1ccccc1 was tested, and the Potency was “inactive”.
For O=C(Nc1ccncc1)c1cc2ccccc2o1, the Potency was 12 µM (active).
O=C(N/N=C/c1ccc([N+](=O)[O-])cc1)C(=O)N1CCCC1 was tested, and the Potency was “inactive”.
For CC(=O)c1cc(-c2ccccc2)n(CC(=O)NC2CCCCC2)c1C, the Potency was “inactive”.
For O=C1C2C3C=CC(C4CC34)C2C(=O)N1/N=C/c1ccc(-c2ccccc2[N+](=O)[O-])o1 (stereo unspecified), the Potency was 10.7 µM (active).
COc1ccc(CN2CCN(C(=O)c3cc(C4CC4)nn3-c3ccccc3)CC2)cc1F was tested, and the Potency was “inactive”.
With COc1cc(C(=O)NC(=S)NCc2ccco2)cc(OC)c1OC the Potency was “inactive”.
For CCN(CC)S(=O)(=O)c1cc(C(=O)Nc2cc(S(=O)(=O)N3CCOCC3)ccc2N2CCCC2)ccc1F, the Potency was “inactive”.
With COc1cccc(CNC(=O)C2CCN(S(=O)(=O)c3ccc4c(ccn4C)c3)CC2)c1 the Potency was “inactive”.
For CCOc1cccc(C(=O)Nc2nnc(-c3cccs3)s2)c1, the Potency was 1.51 µM (active).
For COc1ccc(NS(=O)(=O)c2cc(NC(=O)/C=C/c3cc(OC)c(OC)c(OC)c3)ccc2N2CCCCC2)cc1, the Potency was “inactive”.
Cc1ccnc(NC(=O)c2ccco2)n1 was tested, and the Potency was “inactive”.
With Cc1cc(C)c2oc(C(=O)Nc3c(C(=O)Nc4ccccc4)oc4ccccc34)cc(=O)c2c1 the Potency was “inactive”.
For Cc1ccc(NC(=O)NC(=O)c2ccccc2)cc1F, the Potency was “inactive”.
For CCOc1ccc(C(C(=O)NC2CCCC2)N(C(=O)c2snc(C(N)=O)c2N)C2CCCC2)cc1 (stereo unspecified), the Potency was “inactive”.
O=C(CN1CCN(c2nc(-c3ccccc3)cs2)CC1)NCc1ccc2c(c1)OCO2 was tested, and the Potency was “inactive”.
With Cc1ccc(CN(C(=O)COc2ccc(Cl)cc2C)C2CCS(=O)(=O)C2)o1 (stereo unspecified) the Potency was “inactive”.
With CN1/C(=C\C=C2\N=C(c3ccc(F)cc3)OC2=O)C(C)(C)c2ccccc21 the Potency was “inactive”.
In the case of NC1=NC(=O)S/C1=C\c1ccc(O)cc1, the Potency is reported as “inactive”.
In the case of CCc1ccc(-n2nnc(-c3nc(-c4ccccc4)no3)c2C)cc1, the Potency is reported as 2.13 µM (active).
For N=c1oc2ccccc2cc1C(=O)NCc1ccccc1, the Potency was 9.53 µM (active).
COc1cc(OC)cc(-c2c(-c3cccs3)c3cc(-c4ccc(OC)cc4F)ccc3n2C)c1 was tested, and the Potency was “inactive”.
COc1ccc(C(=O)/C=C/Nc2ccccn2)cc1 was tested, and the Potency was 0.107 µM (active).
In the case of O=C(Nc1cccc(F)c1)NC1CCCc2ccccc21 (stereo unspecified), the Potency is reported as “inactive”.
For CCOc1ccccc1NC(=O)CN1CCN(S(=O)(=O)c2ccc(Br)cc2)CC1, the Potency was “inactive”.
In the case of COc1cccc(NCCC(=O)c2cccc([N+](=O)[O-])c2)c1, the Potency is reported as 15.1 µM (active).
In the case of CC(C)(C)NC(=O)CSc1nnc(NC(=O)CCc2ccccc2)s1, the Potency is reported as “inactive”.
For Cc1ccc(C)c(N2CCN(C(c3ccccc3)c3nnc(-c4ccccc4)o3)CC2)c1 (stereo unspecified), the Potency was “inactive”.
For CCn1nccc1C(=O)Nc1ccc(S(=O)(=O)NC23CC4CC(CC(C4)C2)C3)cc1, the Potency was “inactive”.
With O=C(Cc1ccccc1)Nc1ccc(NC(=O)c2cccnc2)cc1 the Potency was “inactive”.
In the case of COc1ccc(COC(=O)c2n[nH]c3ccccc23)cc1F, the Potency is reported as 19 µM (active).
For O=C(CCN1C(=O)c2ccncc2C1=O)Nc1ccc2c(c1)OCCO2, the Potency was “inactive”.
With COc1ccc(NC(=O)C2COc3ccccc3O2)cc1 (stereo unspecified) the Potency was 16.9 µM (active).
COc1cc(NC(=O)c2nc3ccccc3nc2C)cc(OC)c1OC was tested, and the Potency was “inactive”.
In the case of O=C(NCc1ccco1)C1(c2ccc(Cl)cc2)CCCC1, the Potency is reported as “inactive”.
With COc1ccccc1-c1oc2ccccc2c1C#CCCCCO the Potency was “inactive”.
For CC(=O)Nc1ccc(S(=O)(=O)N(C)CC(=O)NCCC2=CCCCC2)cc1, the Potency was “inactive”.
CCOC(=O)c1cc(-c2ccccc2C)n(Cc2cc(C)no2)n1 was tested, and the Potency was “inactive”.
For O=S(=O)(Nc1cccc(-n2cnnn2)c1)c1cnc(Cl)c(Cl)c1, the Potency was “inactive”.
For COc1ccc(CCN2C(=O)c3oc4cc(C)cc(C)c4c(=O)c3C2c2ccccc2F)cc1OC (stereo unspecified), the Potency was “inactive”.
For CCCCn1c(N)c(N(CCC(C)C)C(=O)COC(=O)c2ccc(CC)cc2)c(=O)[nH]c1=O, the Potency was “inactive”.
